# Test results reported in PubChem BioAssay (NCATS).
# Several values for one entry are separate records, joined by “and”; a condition that tells them apart may be missing. Identical values can stand only once. Unmarked numbers belong to inactive results. Records with an inconclusive call do not appear. Where a call stands in place of a potency, no number is given. Activity calls are given as the source filed them. Unless noted, the call rests on the fitted dose curve; in most records, active means well fitted curve in the direction sought with a large enough effect; inconclusive means small, poorly fitted or top-dose-only effect, or another doubt; inactive means no such curve, though single readings can be large; an effect the other way counts as inactive or inconclusive.
# Legend:
# [1] = target: Glucagon-like peptide 1 receptor (Homo sapiens) (UniProt P43220); experiment: qHTS of GLP-1 Receptor Agonists: LOPAC Validation (AID 624148);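 further: higher luminescence signal means agonism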
# How it was run: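 HEK293 cells stably co-expressing a cAMP-responsive luciferase reporter and a hypersensitive GLP-1R were plated 12 h at 37 °C and exposed to compounds for 4-6 hr at 37 °C, 5% CO2. Luminescence was read 12 min after adding detection reagent.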
# [2] = qHTS of Nrf2 Activators: LOPAC Validation (AID 624149)
# How it was run: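 Cells (AREc32_Fluc) are plated at 1000 per well in OPTI-MEM containing 5% FBS and left overnight. Compounds are pinned in and incubated 24 hr at 37 deg C, and firefly luciferase is detected with Steady-Glo.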
# [3] = HTS Assay for Allosteric Antagonists of the Human D2 Dopamine Receptor: Hit Validation in HTRF (AID 624455);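 further: stable D1 dopamine receptor cell line scored for blocking the D1 response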
# How it was run: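 Inhibition of the D1-mediated response is measured by HTRF in cells that stably express the D1 dopamine receptor. Compounds reaching this step are hits from calcium-flux antagonism testing at EC80 dopamine in inducible Hek293 Trex D2 cells.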
# [4] = qHTS assay for small molecule agonists of the antioxidant response element (ARE) signaling pathway (AID 651741; active means well fitted activation curve with a large enough effect in the signal ratio; the % refers to the signal ratio)
# How it was run: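 Reporter: beta-lactamase under ARE, stably in HepG2. Exposure: 16 h, 37 C, compounds delivered in DMSO by pin tool after 5 h cell preincubation. Readout: FRET substrate fluorescence after 2 h at RT.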
# [5] = qHTS assay for small molecule activators of the p53 signaling pathway (AID 651743; active means well fitted activation curve with a large enough effect in the signal ratio, not every such curve was filed as active; the % refers to the signal ratio; further: series mostly up to about 92 µM); conditions: HCT-116 p53RE-bla, beta-lactamase FRET ratio, 16 h; activation: active compounds read high
# How it was run: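 Agonist-mode quantitative HTS in HCT-116 cells carrying a p53-response-element beta-lactamase reporter; 16 h compound treatment at 37 C, then FRET substrate loading for 2 h at room temperature and fluorescence read.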
# Sequence of Glucagon-like peptide 1 receptor (Homo sapiens) (P43220 whole entry, looked up): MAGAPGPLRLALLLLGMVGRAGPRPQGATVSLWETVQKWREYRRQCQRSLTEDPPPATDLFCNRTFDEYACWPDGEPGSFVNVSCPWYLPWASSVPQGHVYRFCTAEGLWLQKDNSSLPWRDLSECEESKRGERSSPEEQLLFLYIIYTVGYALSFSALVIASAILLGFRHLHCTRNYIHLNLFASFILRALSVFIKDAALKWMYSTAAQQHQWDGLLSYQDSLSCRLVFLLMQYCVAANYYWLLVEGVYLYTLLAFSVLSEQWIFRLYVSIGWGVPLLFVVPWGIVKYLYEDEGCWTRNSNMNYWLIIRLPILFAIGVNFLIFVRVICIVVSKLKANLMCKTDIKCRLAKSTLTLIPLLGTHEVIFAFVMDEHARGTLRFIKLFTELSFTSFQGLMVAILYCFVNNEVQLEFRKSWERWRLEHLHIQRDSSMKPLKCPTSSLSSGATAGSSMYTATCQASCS
smiles,measurement,setting,value
CN(C)C(=O)Oc1cccc([N+](C)(C)C)c1,outcome,[1],inactive
same,outcome,[2],inactive
same,Potency,[3],inactive
CCCCNC(=O)NS(=O)(=O)c1ccc(C)cc1,outcome,[1],inactive
same,outcome,[2],inactive
same,Potency,[4],inactive
same,activation,[5],-3.27% and -2.98%
COC(=O)C1=C(C)NC(C)=C(C(=O)OCCN(C)Cc2ccccc2)C1c1cccc([N+](=O)[O-])c1 (configuration not stated),outcome,[1],inactive
same,Potency,[3],inactive
COc1cc(C(=O)OCCCN2CCCN(CCCOC(=O)c3cc(OC)c(OC)c(OC)c3)CC2)cc(OC)c1OC,outcome,[1],inactive
same,outcome,[2],inactive
same,Potency,[3],inactive
CCc1c(C)[nH]c2c1C(=O)C(CN1CCOCC1)CC2 (configuration not stated),outcome,[1],inactive
same,outcome,[2],inactive
same,Potency,[3],inactive
CC(C)NCC(O)c1cc(O)cc(O)c1 (configuration not stated),outcome,[2],inactive
CC(C)[N+](C)(CCOC(=O)C1c2ccccc2Oc2ccccc21)C(C)C,outcome,[2],inactive
C[C@]12CCC(=O)C=C1CC[C@@H]1[C@@H]2C(=O)C[C@@]2(C)[C@H]1CC[C@]2(O)C(=O)CO,outcome,[1],inactive
same,outcome,[2],inactive
same,Potency,[3],inactive
same,Potency,[4],inactive
same,activation,[5],-9.05%
Cc1ccc(/C(=C\CN2CCCC2)c2ccccn2)cc1,outcome,[1],inactive
same,Potency,[3],inactive
O=C(O)CCCCCCCC(=O)O,outcome,[1],inactive
same,outcome,[2],inactive
same,Potency,[3],inactive
same,Potency,[4],inactive
same,activation,[5],-3.2%
CC1=C(C)C(=O)C(CCCCC#CCCCC#CCO)=C(C)C1=O,outcome,[1],inactive
same,Potency,[3],inactive
CO[C@@]1(NC(=O)CSCC#N)C(=O)N2C(C(=O)O)=C(CSc3nnnn3C)CS[C@@H]21,outcome,[2],inactive
CNCCCN1c2ccccc2CCc2ccccc21,outcome,[1],inactive
same,Potency,[3],inactive
Fc1ccc(C(c2ccc(F)cc2)N2CCN(C/C=C/c3ccccc3)CC2)cc1,outcome,[1],inactive
same,outcome,[2],inactive
same,Potency,[3],inactive
COCCc1ccc(OCC(O)CNC(C)C)cc1 (configuration not stated),outcome,[1],inactive
same,outcome,[2],inactive
same,Potency,[3],inactive
COCCOC(=O)C1=C(C)NC(C)=C(C(=O)OC(C)C)C1c1cccc([N+](=O)[O-])c1 (configuration not stated),outcome,[2],inactive
CC(=O)Nc1nnc(S(N)(=O)=O)s1,outcome,[2],inactive
same,Potency,[4],inactive
same,activation,[5],-5.68%
Cc1nnc(SCC2=C(C(=O)O)N3C(=O)[C@@H](NC(=O)Cn4cnnn4)[C@H]3SC2)s1,outcome,[2],inactive
same,Potency,[3],inactive
CCN(CC)CCOCCOC(=O)C1(c2ccccc2)CCCC1,outcome,[2],inactive
same,Potency,[3],inactive
NC(=O)c1cn(Cc2c(F)cccc2F)nn1,outcome,[2],inactive
same,Potency,[3],inactive
CCOC(=O)c1cnc2c(cnn2CC)c1NN=C(C)C,outcome,[2],inactive
same,Potency,[3],inactive
CCn1ccnc1CC1COc2ccccc2O1 (configuration not stated),outcome,[2],inactive
same,Potency,[3],inactive
CC(=O)[C@]1(O)Cc2c(O)c3c(c(O)c2[C@@H](O[C@H]2C[C@H](N)[C@H](O)[C@H](C)O2)C1)C(=O)c1ccccc1C3=O,outcome,[2],inactive
same,Potency,[3],inactive
C[C@H](CS)C(=O)N1CCC[C@H]1C(=O)O,outcome,[2],inactive
same,Potency,[3],inactive
CCN1CCC[C@H]1CNC(=O)c1c(O)c(Cl)cc(Cl)c1OC,outcome,[2],inactive
same,Potency,[3],inactive
COc1ccc([C@@H]2Sc3ccccc3N(CCN(C)C)C(=O)[C@@H]2OC(C)=O)cc1,outcome,[2],inactive
same,Potency,[3],inactive
Nc1c2c(nc3ccccc13)CCCC2O (configuration not stated),outcome,[2],inactive
same,Potency,[3],inactive
O=C(CCNNC(=O)c1ccncc1)NCc1ccccc1,outcome,[2],inactive
same,Potency,[3],inactive
NC(=Nc1ccccc1)Nc1ccccc1,activation,[5],-3.94% and -5.84%
